# PubChem BioAssay
# Active and inactive are the calls of the source.
# Assays:
# Albumin (Bos taurus) = Albumin (Bos taurus) (UniProt P02769); experiment: compounds binding labelled BSA control protein – biochemical, small-molecule microarray, Alexa647 label, 635/667 nm fluorescence, artefact control for SMM control protein annotation, profiling panel (AID 1118); details: BSA-A647 binding, fluorescence 635 nm, higher = more signal;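 also: score merges 667 nm emission intensity and signal-to-noise per printed compound spot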
# [1] = probe aXIP binding to arrayed compounds – biochemical, NeuroSMM set, 635/667 nm fluorescence, primary screen (AID 1119); details: small-molecule microarray, higher = more signal, called active from +8 up or from −8 down;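 also: probe is the protein aXip251-270 applied at 1 µg/mL to compound-printed slides; binding of probe to printed compounds measured as 667 nm fluorescence plus signal to noise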
# [2] = probe aNOTCH3 binding on compound microarray – biochemical, small-molecule microarray, 635/667 nm fluorescence, primary screen (AID 1120); details: higher = more signal;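 also: probe is a biotin-tagged antibody raised against NOTCH3 rather than NOTCH3 protein; score merges spot fluorescence near 667 nm with spot signal to noise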
# [3] = probe aNOTCH2 binding on compound microarray – biochemical, small-molecule microarray, 635/667 nm fluorescence, primary screen (AID 1121); details: higher = more signal;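 also: score merges feature fluorescence read at 667 nm with its signal to noise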
# [4] = biological target: Carbonic anhydrase 2 (Homo sapiens) (UniProt P00918); experiment: compounds binding carbonic anhydrase 2 – biochemical, small-molecule microarray, Alexa647-labelled CAII, profiling panel (AID 1122); details: CAII-A647 binding fluorescence, higher = more signal
# [5] = COS7 lysate on small-molecule microarray, probe aHis, 635 nm (AID 1123); details: COS7 cell lysate, fluorescence, higher = more signal;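 also: z-score combines 667nm fluorescence intensity with signal-to-noise per printed compound spot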
# [6] = probe aLAP1 signal on lysate-treated microarray – cell lysate, small-molecule microarray, COS7 lysate, primary screen (AID 1124); details: probe aLAP1, fluorescence, higher = more signal;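 also: lysate comes from COS7 cells expressing LAP1 and is applied at 0.3 µg/mL; score merges spot fluorescence near 667 nm with signal-to-noise over triplicate slides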
# Sam68 (KHDRBS1) = experiment: compounds binding KHDRBS1 protein – biochemical, small-molecule microarray, 635 nm fluorescence, primary screen (AID 1125); details: higher = more signal;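 also: score merges 667 nm channel intensity with signal to noise over triplicate slides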
# [7] = system: Chordin-like protein 2 (CHRDL2); experiment: compounds binding chordin-like 2 – biochemical, small-molecule microarray, 635 nm fluorescence, primary screen (AID 1126); details: fluorescence 635 nm, higher = more signal;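 also: printed compound slides probed with Chrdl2 protein at 4 µg/mL for 1 h at 4 C; score merges 667 nm emission intensity with signal to noise over three replicate slides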
# [8] = biological target: Concanavalin-A (Canavalia ensiformis) (UniProt P02866); experiment: compounds binding concanavalin A lectin – biochemical, small-molecule microarray, Alexa647 label, 635 nm, artefact control for SMM control protein annotation, primary screen (AID 1127); details: ConA-A647 binding fluorescence, higher = more signal;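 also: z combines 667 nm emission intensity with signal-to-noise across three replicate slides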
# [9] = compounds binding Alexa647 anti-His antibody – biochemical, small-molecule microarray, 635 nm fluorescence, artefact control for SMM control protein annotation, primary screen (AID 1128); details: higher = more signal;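 also: score merges feature fluorescence with signal-to-noise for each printed compound spot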
# [10] = system: Human papillomavirus type 1a E7 protein (residues 1-88); experiment: HPV1a E7 small-molecule binders, primary screen, biochemical, small-molecule microarray, residues 1-88, 635 nm (AID 1129); details: small-molecule microarray binding, fluorescence 635 nm; higher = more signal
# [11] = biological target: Focal adhesion kinase 1 (Homo sapiens) (UniProt Q05397); experiment: PTK2 protein binding on printed compound slides – biochemical, small-molecule microarray, 635/667 nm fluorescence, BSA, DTT, primary screen (AID 1130); details: 635 nm fluorescence, higher = more signal;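 also: composite of spot emission at 667 nm and signal to noise over triplicate slides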
# [12] = system: Fibrinogen (Alexa647-labelled); experiment: Alexa647-fibrinogen binding to printed small molecules – biochemical, small-molecule microarray, 635/667 nm fluorescence, artefact control for SMM control-protein annotation, profiling panel (AID 1131); details: fibrinogen-A647 binding fluorescence, higher = more signal;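 also: z-score merges 667 nm fluorescence with per-spot signal-to-noise over triplicate slides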
# [13] = biological target: Follistatin (Homo sapiens) (UniProt P19883); experiment: FST protein binding to printed compounds – biochemical, small-molecule microarray, 635/667 nm fluorescence, primary screen (AID 1132); details: 635 nm fluorescence, higher = more signal
# [14] = biological target: Fibroblast growth factor 2 (Homo sapiens) (UniProt P09038); experiment: basic fibroblast growth factor binding to printed compounds – biochemical, small-molecule microarray, 635/667 nm fluorescence, primary screen (AID 1133); details: FGF2, fluorescence 635/667, higher = more signal
# [15] = JC-1 mitochondrial potential readout, lung cancer cells – cell-based, A549, JC-1 fluorescence, basal, 24 h, 100 nL, profiling panel (AID 1138); details: higher = more signal;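 also: A549 lung adenocarcinoma cells under basal conditions with no added stimulus; test concentration not given here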
# Lefty1 = Lefty1 protein binding to printed compounds – biochemical, small-molecule microarray, 635/667 nm fluorescence, primary screen (AID 1139); details: fluorescence 635/667, higher = more signal
# [16] = system: wheat germ agglutinin (Triticum aestivum), Alexa647-labelled; experiment: Alexa647-WGA lectin binding to printed small molecules – biochemical, small-molecule microarray, 635/667 nm fluorescence, artefact control for SMM control-protein annotation, profiling panel (AID 1140); details: WGA-A647 binding, 635 nm fluorescence, higher = more signal;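 also: score merges 667 nm feature emission with signal to noise over triplicate slides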
# [17] = biological target: Luciferin 4-monooxygenase (Photinus pyralis) (UniProt P08659); experiment: inhibition of purified Photinus pyralis luciferase – biochemical, luminescence, purified enzyme, 2006 set, primary screen (AID 1141); details: purified firefly luciferase, SteadyGlo luminescence, 30 min; higher = more signal, called active from +8 up or from −8 down;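 also: cell-free assay with purified firefly luciferase at 100 ng per well in PBS; test concentration not given here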
# Chain of Luciferin 4-monooxygenase (Photinus pyralis) (P08659 whole entry, looked up): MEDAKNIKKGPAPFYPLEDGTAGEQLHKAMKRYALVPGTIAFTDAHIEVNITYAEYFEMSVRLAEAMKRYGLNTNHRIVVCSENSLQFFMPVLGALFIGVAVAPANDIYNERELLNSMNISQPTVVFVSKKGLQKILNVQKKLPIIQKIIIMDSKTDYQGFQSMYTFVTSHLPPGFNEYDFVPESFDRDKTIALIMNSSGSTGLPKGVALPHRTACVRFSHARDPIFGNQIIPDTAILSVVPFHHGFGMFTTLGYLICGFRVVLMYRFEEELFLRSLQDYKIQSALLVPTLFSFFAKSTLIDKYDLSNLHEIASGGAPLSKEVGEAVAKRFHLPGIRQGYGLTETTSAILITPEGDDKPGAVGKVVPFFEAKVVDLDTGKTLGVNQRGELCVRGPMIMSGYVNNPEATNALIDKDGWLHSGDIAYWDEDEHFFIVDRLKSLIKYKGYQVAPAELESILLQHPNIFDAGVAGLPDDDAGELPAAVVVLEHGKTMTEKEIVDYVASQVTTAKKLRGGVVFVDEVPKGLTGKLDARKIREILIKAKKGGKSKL
# Chain of Fibroblast growth factor 2 (Homo sapiens) (P09038 whole entry, looked up): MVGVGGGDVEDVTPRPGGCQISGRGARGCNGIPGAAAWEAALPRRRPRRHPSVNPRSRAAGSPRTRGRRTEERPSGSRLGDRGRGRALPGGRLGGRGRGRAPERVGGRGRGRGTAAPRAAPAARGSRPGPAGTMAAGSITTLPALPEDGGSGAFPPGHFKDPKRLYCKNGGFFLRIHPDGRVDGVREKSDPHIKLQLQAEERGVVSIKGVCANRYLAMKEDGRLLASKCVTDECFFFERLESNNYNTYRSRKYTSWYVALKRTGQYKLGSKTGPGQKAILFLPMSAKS
# Chain of Follistatin (Homo sapiens) (P19883 whole entry, looked up): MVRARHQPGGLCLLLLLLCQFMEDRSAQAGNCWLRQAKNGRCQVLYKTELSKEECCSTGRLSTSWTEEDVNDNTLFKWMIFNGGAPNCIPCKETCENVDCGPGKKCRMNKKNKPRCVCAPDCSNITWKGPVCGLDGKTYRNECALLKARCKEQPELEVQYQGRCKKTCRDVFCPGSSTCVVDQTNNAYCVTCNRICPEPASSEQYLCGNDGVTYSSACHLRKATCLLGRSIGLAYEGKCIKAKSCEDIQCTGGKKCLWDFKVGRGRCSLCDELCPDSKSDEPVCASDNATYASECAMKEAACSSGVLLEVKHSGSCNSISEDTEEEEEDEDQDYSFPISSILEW
# Chain of Focal adhesion kinase 1 (Homo sapiens) (Q05397 whole entry, looked up): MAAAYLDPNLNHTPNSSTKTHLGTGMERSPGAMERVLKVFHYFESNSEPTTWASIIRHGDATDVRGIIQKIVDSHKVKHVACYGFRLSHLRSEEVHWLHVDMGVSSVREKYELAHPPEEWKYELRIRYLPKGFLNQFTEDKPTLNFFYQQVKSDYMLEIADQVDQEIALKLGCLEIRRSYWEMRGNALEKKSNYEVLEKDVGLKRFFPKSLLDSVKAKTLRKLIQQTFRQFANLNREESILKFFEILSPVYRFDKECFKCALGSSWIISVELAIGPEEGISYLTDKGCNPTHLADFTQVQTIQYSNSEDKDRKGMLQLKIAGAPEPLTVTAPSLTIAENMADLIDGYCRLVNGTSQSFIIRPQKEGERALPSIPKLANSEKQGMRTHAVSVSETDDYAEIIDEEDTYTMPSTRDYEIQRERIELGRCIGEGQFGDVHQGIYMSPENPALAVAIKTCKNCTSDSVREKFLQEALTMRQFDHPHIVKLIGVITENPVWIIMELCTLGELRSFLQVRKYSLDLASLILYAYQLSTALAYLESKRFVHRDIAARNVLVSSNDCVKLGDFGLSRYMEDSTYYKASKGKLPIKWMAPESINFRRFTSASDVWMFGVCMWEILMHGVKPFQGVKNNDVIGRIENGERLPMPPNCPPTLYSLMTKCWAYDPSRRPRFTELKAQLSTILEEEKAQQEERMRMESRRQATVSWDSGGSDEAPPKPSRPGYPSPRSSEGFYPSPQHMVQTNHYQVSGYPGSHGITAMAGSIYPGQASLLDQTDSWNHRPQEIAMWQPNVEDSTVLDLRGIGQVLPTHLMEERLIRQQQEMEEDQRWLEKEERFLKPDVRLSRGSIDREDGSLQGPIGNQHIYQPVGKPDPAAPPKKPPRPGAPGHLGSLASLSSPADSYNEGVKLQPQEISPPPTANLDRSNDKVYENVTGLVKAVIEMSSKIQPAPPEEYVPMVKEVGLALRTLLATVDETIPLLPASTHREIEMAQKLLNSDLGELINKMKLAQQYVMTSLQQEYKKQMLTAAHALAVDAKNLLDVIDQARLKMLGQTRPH
# Chain of Albumin (Bos taurus) (P02769 whole entry, looked up): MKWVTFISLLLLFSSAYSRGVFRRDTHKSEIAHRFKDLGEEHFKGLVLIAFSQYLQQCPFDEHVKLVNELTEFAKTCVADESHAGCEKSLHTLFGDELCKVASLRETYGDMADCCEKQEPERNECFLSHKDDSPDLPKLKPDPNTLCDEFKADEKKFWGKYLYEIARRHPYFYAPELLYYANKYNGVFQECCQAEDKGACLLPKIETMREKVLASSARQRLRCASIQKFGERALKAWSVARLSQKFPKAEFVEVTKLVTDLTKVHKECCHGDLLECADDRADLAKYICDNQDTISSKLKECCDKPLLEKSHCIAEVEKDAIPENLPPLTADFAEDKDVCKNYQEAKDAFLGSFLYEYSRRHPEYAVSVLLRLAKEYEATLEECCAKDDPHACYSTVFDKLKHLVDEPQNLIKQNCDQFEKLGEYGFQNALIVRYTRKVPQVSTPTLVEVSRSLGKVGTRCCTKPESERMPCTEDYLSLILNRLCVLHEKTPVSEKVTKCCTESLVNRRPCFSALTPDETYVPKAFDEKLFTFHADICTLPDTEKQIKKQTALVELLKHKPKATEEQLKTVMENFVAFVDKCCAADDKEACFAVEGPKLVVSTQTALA
# Chain of Concanavalin-A (Canavalia ensiformis) (P02866 whole entry, looked up): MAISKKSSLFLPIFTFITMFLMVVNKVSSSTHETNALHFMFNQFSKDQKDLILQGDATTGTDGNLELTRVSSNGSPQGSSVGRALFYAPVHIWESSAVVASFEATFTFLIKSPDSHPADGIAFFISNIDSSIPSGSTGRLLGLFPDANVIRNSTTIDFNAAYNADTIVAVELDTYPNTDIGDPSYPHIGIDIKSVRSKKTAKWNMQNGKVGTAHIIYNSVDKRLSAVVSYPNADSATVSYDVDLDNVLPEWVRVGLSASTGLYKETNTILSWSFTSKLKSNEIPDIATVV
Structure (SMILES),composite z-score (Albumin (Bos taurus)),composite Z-score [1],composite z-score [2],composite z-score [3],composite z-score [4],composite z-score [5],composite z-score [6],composite z-score (Sam68 (KHDRBS1)),composite z-score [7],composite z-score [8],composite z-score [9],composite z-score [10],composite z-score [11],composite z-score [12],composite z-score [13],composite z-score [14],z-score [15],composite z-score (Lefty1),composite z-score [16],z-score [17]
COc1ccc(COC(=O)NN=C2C[C@@H](O)[C@@H](O)[C@@H]3[C@@H]4C(=O)N(Cc5ccccc5)C(=O)[C@@H]4CC[C@@H]23)cc1,-0.0233,-0.185 (inactive),-0.0362,-0.182,-0.359,0.275,-0.23,0.389,0.172,0.0738,0.57,0.343,0.0398,-0.113,0.364,0.164,0.485,0.292,-0.0049,0.778 (inactive)
COc1cccc([C@H](O)Cn2cc(-c3ccc(CON=C(C)C)cc3)nn2)c1,0.212,-0.511 (inactive),-0.0647,0.127,-0.0261,-0.011,-0.169,-0.937,0.0083,-2.65,0.0043,-1.15,-0.351,-1.01,-0.46,-0.153,-0.442,-0.324,-0.3,0.278 (inactive)
COc1ccc(COC(=O)NN=C2C[C@@H](O)[C@@H](O)[C@@H]3[C@@H]4C(=O)N(Cc5ccc6c(c5)OCO6)C(=O)[C@@H]4CC[C@H]23)cc1,0.252,0.0467 (inactive),0.0534,-0.0523,-0.32,0.352,-0.257,-0.319,-0.486,-1.15,-0.0397,-0.474,-0.126,-0.261,-1.12,-1.21,0.419,-1.06,0.801,0.506 (inactive)
CC1(C)O[C@H]2O[C@H]([C@H](O)CON=C3[C@H]4CCn5c(=O)n(-c6ccccc6)c(=O)n5[C@H]4[C@H](O)[C@@H]4O[C@H]34)[C@H](O)[C@H]2O1,0.661,-0.171 (inactive),-0.342,-0.105,-0.195,-0.337,-0.0336,-0.773,0.19,0.444,0.455,-0.282,-0.282,0.0946,0.154,0.947,-0.994,0.222,0.0136,0.0158 (inactive)
CCOC(=O)CCN1C(=O)[C@H]2[C@H]3[C@H](O)[C@H](O)CC(=NOCC(C)C)[C@@H]3CC[C@H]2C1=O,-0.0235,0.544 (inactive),-0.0693,-0.186,-0.52,-0.934,-0.412,-0.0659,1.45,-1.16,-0.957,-0.263,-0.286,-0.586,0.91,1.14,-0.478,0.929,0.0456,0.826 (inactive)
